This note sets out measurements from PubChem BioAssay (EPA / NIEHS).

Calls of active or inactive are those of the source. The calls were made as follows: active = hit-call score of the fitted dose curve at least 0.9, where 1 is the maximum; inactive = score below 0.9.

Read-out in the assay: Vascular cell adhesion molecule 1 (VCAM1), VCAM1 (gene 7412)
Description: BSK_hDFCGF_VCAM1: BioMAP Diversity Plus: hDFCGF Assay for Vascular cell adhesion molecule 1 (VCAM1) Biomarker Activity (AID 2283065). Conditions: primary human foreskin fibroblasts; actives raise or lower the signal. As to the method:
BSK_hDFCGF is a cell-based, multiplexed-readout assay that uses foreskin fibroblast, a human skin primary cell, with measurements taken at 24 hours after chemical dosing in a 96-well plate.BSK_hDFCGF_VCAM1 is an assay component measured in the BSK_hDFCGF assay. It measures VCAM-1 antibody related to regulation of gene expression using ELISA technology.Data from the assay component BSK_hDFCGF_VCAM1 was analyzed into 1 assay endpoint. This assay endpoint, BSK_hDFCGF_VCAM1, was analyzed with bidirectional fitting relative to DMSO as the negative control and baseline of activity. Using a type of binding reporter, gain or loss-of-signal activity can be used to understand changes in the signaling as they relate to the gene VCAM1. Furthermore, this assay endpoint can be referred to as a primary readout, because this assay has produced multiple assay endpoints where this one serves a signaling function. To generalize the intended target to other relatable targets, this assay endpoint is annotated to the cell adhesion molecules intended target family, where the subfamily is Immunoglobulin CAM.
The levels of cell surface (or secreted, indicated by the prefix "s") biomarker endpoints were measured by ELISA. Overt cytotoxicity to cells in confluent adherent cultures (all systems other than the BT system) was assessed by measuring total protein levels using sulforhodamine B (SRB) staining in parallel cultures at the time of biomarker measurements, indicated as SRB endpoints. For proliferation assays for adherent cell types, individual cell types are cultured at sub-confluence and relative cell numbers quantified by SRB staining at time points optimized for each system (48 h: 3C and CASM3C systems; 72 h: BT and HDF3CGF systems; 96 h: SAg system). SRB was performed by staining cells with 0.1% SRB after fixation with 10% TCA and reading wells at 560 nm.Viability and proliferation of PBMC (T cells) was quantified by Alamar Blue reduction for the SAg and BT systems. For PBMC viability (referred to as PBMC Cytotoxicity within the assay endpoint names), cells were plated (75,000/well in a 96-well plate) and then chemical samples added for 1 h before addition of activators, SEB and TSST-1 (20 ng/mL final concentration each). Cells were incubated for 90 h. Then, Alamar Blue (20 uL/well) (Invitrogen, Cat DAL1100) was added for 6 h, and the plates were read with a fluorescence microplate reader at 546/580 nm (excitation/emission). For PBMC proliferation, cells were plated and activated as above but incubated for only 16 h prior to addition of Alamar Blue. Plates were read after 6 h.
Take `CCCCOC(=O)CCCCCCCCC(=O)OCCCC`: the outcome was inactive.
Regarding `C=CCOC(=O)c1ccccc1C(=O)OCC=C`, the result was inactive.
For the compound `CCOc1ccc2c(c1)C(C)=CC(C)(C)N2`, the half-maximal activity concentration (AC50) is 3.97 µM (active).
In the case of `CC(=O)OCCOCCOCCOC(C)=O`, the outcome was inactive.
In the case of `Oc1ccc2ccccc2c1N=Nc1ccccc1`, the result was inactive.
Same read-out and setting: in the case of `COc1cc(C=O)ccc1O` it was “inactive”.
Same read-out and setting: in the case of `Cc1ccc(Cl)cc1` it was “inactive”; in that of `O=c1c(O)c(-c2ccc(O)c(O)c2)oc2cc(O)cc(O)c12`, “inactive”; in that of `Cc1cccc(C)c1O`, “inactive”.
As to `CC(C)c1ccc(C(=O)N=C(N)N)cc1S(C)(=O)=O`, the outcome was inactive.
Turning to `CN[C@H]1CC[C@@H](c2ccc(Cl)c(Cl)c2)c2ccc(S(N)(=O)=O)cc21`, the AC50 was 11.9 µM (active).
On to `CCCCCCCCCCC`, for which the result was inactive.
For `Clc1cc(Cl)c(Cl)cc1Cl`, the result was inactive.
Same read-out and setting: the value for `Cc1nc(-c2ccc3c(c2)CCN(CCC2CCC(NC(=O)/C=C/c4ccc(F)cc4)CC2)CC3)no1` (stereo not given) was “inactive”.
On the same count and under the same terms, the value for `COCCOCCOC` was “inactive”; that for `COCCOC[C@H](CC1(C(=O)NC2CCC(C(=O)O)CC2)CCCC1)C(=O)Oc1ccc2c(c1)CCC2` (stereo not given in full) was “inactive”.
As to `C[Si]1(C)O[Si](C)(C)O[Si](C)(C)O[Si](C)(C)O1`, the result was inactive.
In the case of `CCCCCCC(=O)OCC`, the outcome was inactive.
As to `Nc1ccc2c(c1)C(=O)c1ccccc1C2=O`, the outcome was inactive.
Still for that read-out and setting: the value for `Cc1ccc(C)c(O)c1C` was “inactive”.
`C1CCC(SSC2CCCCC2)CC1`: the AC50 is 38.4 µM (active).
As for `CC1(C)CC(N=C=O)CC(C)(CN=C=O)C1` (stereo not given), the outcome was inactive.
As for `NS(=O)(=O)c1cc2c(cc1Cl)NCNS2(=O)=O`, the result was inactive.
Consider `O=C(O)CCCCC(=O)O`, for which the outcome was inactive.
Still for that read-out and setting: the value for `Nc1nc(N)c2nc(CNc3ccc(C(=O)N[C@@H](CCC(=O)O)C(=O)O)cc3)cnc2n1` was “inactive”.
Same read-out and setting: in the case of `CC(=O)OC/C=C(\C)CCC=C(C)C` it was “inactive”; in that of `C=CCc1ccc(O)c(OC)c1`, “inactive”; in that of `Cc1c(C(=O)O)c(O)cc2c1C(=O)c1c(O)c([C@@H]3O[C@H](CO)[C@@H](O)[C@H](O)[C@H]3O)c(O)c(O)c1C2=O`, “inactive”.
Same read-out and setting: the value for `CCCCCCCCCCO` was “inactive”; that for `CNC(=O)[C@H]1O[C@@H](n2cnc3c(NCc4cc(Cl)ccc4OCc4cc(C)no4)ncnc32)[C@H](O)[C@@H]1N` was “inactive”; that for `CC1(C)NC(=O)NC1=O` was “inactive”.
As for `Cc1oc(-c2ccccc2)nc1CCOc1cccc2c1ccn2CCC(=O)O`, the result was inactive.
On the same count and under the same terms, in the case of `c1cc(-c2ccncc2)ccn1` it was “inactive”; in that of `CCCCCCCC=O`, “inactive”.
Same read-out and setting: in the case of `COC(=O)c1ccc(O)cc1` it was “inactive”; in that of `C[C@]12C=CC(=O)C=C1CC[C@@H]1[C@@H]2C(=O)C[C@@]2(C)[C@H]1CC[C@]2(O)C(=O)CO`, “inactive”.
Turning to `COc1ccc(S(=O)(=O)N2C(=O)[C@@](c3ccccc3OC)(N3C[C@H](O)C[C@H]3C(=O)N(C)C)c3cc(Cl)ccc32)c(OC)c1`, the result was inactive.
For `Cc1nc(C)nc(N2C[C@@H](C)N(c3ccnc([C@@H](C)O)n3)[C@@H](C)C2)n1`, the outcome was inactive.
Same read-out and setting: in the case of `NC(=O)Cn1c(=O)cc(CCN2CCN(c3nccc4sccc34)CC2)c2ccc(F)cc21` it was “inactive”.
The same measure, in the same setting: the value for `CN1CCCC1=O` was “inactive”.

For orientation: AC50 means the concentration giving half of the maximal activity seen.
